As a reminder, the AC50 is the concentration giving half of the maximal activity seen.

The source made the active and inactive calls. The calls were made as follows: active = hit-call score of the fitted dose curve at least 0.9, where 1 is the maximum; inactive = score below 0.9.

Read-out in the experiment: catalase (CAT), CAT (gene 847)
The experiment in a line: LTEA_HepaRG_CAT: Life Technologies and Expression Analysis (LTEA) Assay for catalase (CAT) using HepaRG (AID 2283452).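 As to AC50: TaqMan qRT-PCR signal normalized to ACTB GAPDH and POLR2A housekeeping genes.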 The following applies: mRNA level, 48 h; actives raise or lower the signal. On the procedure:
LTEA_HepaRG is a cell based, multiplexed-readout assay that uses HepaRG, a human liver cell line, with measurements taken at 48 hours after chemical dosing on a 96-well plate.LTEA_HepaRG_CAT is one of 102 assay component(s) measured in the LTEA HepaRG cell culture assay. It is a marker of Oxidative Stress.Data from the assay component LTEA_HepaRG_CAT was analyzed into 1 endpoint. This assay endpoint, LTEA_HepaRG_CAT, was analyzed with bidirectional fitting relative to DMSO as the negative control and baseline of activity. Using a type of inducible reporter, measures of mRNA induction for gain or loss-of-signal activity can be used to understand regulation of transcription factor activity. To generalize the intended target to other relatable targets, this assay endpoint is annotated to the catalase intended target family, where the subfamily is oxidative stress.
A total of 1060 chemcials from the ToxCast library were tested in eight-point concentration-response experiments. Cell culture and cytotoxicity assays were conducted at Thermo Fisher Scientific's Custom Services facility (Madison, WI). A single lot of human HepaRG cells (Thermo Fisher Scientific, Frederick, MD) was used for the cell culture experiments. 96-well format collagen type I coated plates of human HepaRG cells were prepared using established methods. Briefly, cryopreserved HepaRG cells were thawed, plated at a density of approximately 100,000 cells/well in HepaRG Thaw, Plate, and General Purpose media (HPRG770, Thermo Fisher Scientific), and incubated for 48 hours. 0.5% DMSO was selected as vehicle control to balance the requisite need of DMSO in HepaRG cultures to maintain differentiation (for example, baseline metabolism, proportions of hepatocytes vs. cholangiocytes), while enabling further hepatic receptor pathway activation (for example, PXR and CAR) in response to chemical exposure. 48 hours after plating, the culture medium was replaced with HepaRG Serum-Free Incudtion Media. Cells were exposed to each test chemical in duplicate and maintained in CO2 incubators for another 48 hours. Chemical plates were thawed to room temperature and 200x concentrations of treatment groups were prepared. 8-point conentration-reponse curves were made with the highest exposure at 100 uM, followed by half-log dilutions, all in 0.5% DMSO. Each test plate contained variouse controls, induction positive controls (1mM phenobarbital), cytotoxicity positive controls ([…] aflatoxin B1), vehicle controls (0.5% DMSO), and total lysis controls (0.5% DMSO). Cell morphology images were taken using an Essen IncuCyte FLR automated microscope, with six 96-well plates imaged in about 24 minutes. Images were captured and exported and JPEG files. Spent culture media was transfered to black-well plates for the LDH assay, and remaining media was sorted at -80 C for later use. Cells were treated with RLT buffer and frozen until shipped for gene expression analysis. Total RNA was isolated from the cell suspension in 75 uL of Buffer RLT (Qiagen, Germantown, MD 20874) by Quintiles/Expression Analysis (Durham, NC) using a custom isolation procedure. Total RNA from each plate well was transferred to a preamplification plate. Fluidigm's 96.96 Dynamic ArrayTM (Fluidigm, Amsterdam, the Netherlands) technology was used for gene expression analyses by quantitative reverse transcription polymerase chain reaction (qRT-PCR, performed by Quintiles/Expression Analysis, Durham, NC)89. Standard TaqManTM Assays (Applied Biosystems/ThermoFisher Scientific, Foster City, CA) were used to assess the expression of 93 genes selected based on their selectivity and sensitivity to important hepatic receptors known to be modulated by environmental chemicals; importance in human hepatocyte functionality; and hepatotoxicity. […]
With `C=CCc1ccc2c(c1)OCO2`, the call was inactive.

With `CCCSC(=O)N(CCC)CCC`, the compound was classed as inactive.

In the case of `CC(C)(C)C(O)(CCc1ccc(Cl)cc1)Cn1cncn1` (stereo not given), the compound was classed as inactive.

For the compound `CC(C)(O)c1cnn2c(-c3ccc(F)c(-c4c(F)cccc4C#N)c3)cnc2n1`, the compound was called inactive.

Consider `CS(=O)(=O)NC(=O)c1cc(Oc2ccc(C(F)(F)F)cc2Cl)ccc1[N+](=O)[O-]`, for which the compound was classed as inactive.

As for `CCC12COCN1COC2`, the compound was classed as inactive.

As to `[Cl-].[Cl-].[Hg+2]`, the compound was called inactive.

For the compound `Clc1ccc(Cl)c(Cl)c1`, the outcome was inactive.

With `c1ccc2c(c1)oc1ccccc12`, the compound was classed as inactive.

`CCOc1cccc(C2(N3CCN(c4ccccc4)CC3)CCC(C)CC2)c1` (stereo not given): the result was inactive.

Take `C[N+](C)(C)CC1CO1` (stereo not given): the compound was classed as inactive.

Turning to `c1ccc(N=Nc2ccccc2)cc1`, the compound was classed as inactive.

As to `[O-][Cl+]O`, the call was inactive.

As to `c1ccc2c(c1)-c1cccc3cccc-2c13`, the compound was classed as inactive.

For `Nc1ccc([N+](=O)[O-])cc1`, the call was inactive.

Regarding `Cc1cccc(N)c1N`, the AC50 was 50 µM (active).

With `CCCCCOC(=O)c1ccccc1C(=O)OCCCCC`, the outcome was inactive.

In the case of `Cc1ccc(N)c(N)c1`, the result was inactive.

For the compound `c1ccc(C2CO2)cc1` (stereo not given), the compound was called inactive.

On to `Clc1ccc(C(c2ccc(Cl)cc2)C(Cl)Cl)cc1`, for which the outcome was inactive.

Take `ClC1=C(Cl)C2(Cl)C3C(Cl)C=CC3C1(Cl)C2(Cl)Cl` (stereo not given): the call was inactive.

Take `Cn1cc(-c2ccccc2)c(=O)c(-c2cccc(C(F)(F)F)c2)c1`: the call was inactive.

Take `Nc1ccc(N=Nc2ccccc2)cc1`: the AC50 was 14.9 µM (active).

For the compound `C[C@]12C=CC3=C4CCC(=O)C=C4CC[C@H]3[C@@H]1CC[C@@H]2O`, the AC50 is 50 µM (active).

With `CCC[CH2][Sn]([Cl])([CH2]CCC)[CH2]CCC`, the AC50 is 1.66 µM (active).

Turning to `O=[N+]([O-])c1ccc(Oc2ccc(Cl)cc2Cl)cc1`, the compound was called inactive.

Take `CC(C)(C)OOC(C)(C)CCC(C)(C)OOC(C)(C)C`: the call was inactive.

With `CCCCOC(=O)c1ccccc1C(=O)OCc1ccccc1`, the compound was classed as inactive.

With `Nc1ccc(Oc2ccc(N)cc2)cc1`, the call was inactive.

In the case of `OCCOCCO`, the outcome was inactive.

Turning to `Nc1ccc(Cc2ccc(N)cc2)cc1`, the call was inactive.

`Nc1cc(Cl)cc(C(=O)O)c1Cl`: the result was inactive.

As for `CC(O)CCO` (stereo not given), the call was inactive.

As for `Cc1cc(N=Nc2ccccc2C)ccc1N`, the AC50 is 3.32 µM (active).

With `Clc1ccc(C(c2ccc(Cl)cc2)C(Cl)(Cl)Cl)cc1`, the compound was called inactive.

In the case of `[As]#[In]`, the compound was classed as inactive.

`Cc1ccc([N+](=O)[O-])cc1`: the result was inactive.

Take `CCCCCCCCOC(=O)c1ccc(C(=O)OCCCCCCCC)c(C(=O)OCCCCCCCC)c1`: the result was inactive.

As to `N#CC(Br)Br`, the outcome was inactive.

Regarding `COc1cc(C=O)cc2c1[C@H](COC(N)=O)[C@]1(OC(C)=O)ON2C[C@H]2[C@@H]1N2C(C)=O`, the AC50 is 0.412 µM (active).

For the origin of these results see PubChem BioAssay (EPA / NIEHS).
